Results taken from PubChem BioAssay AID1159580 (chemical genetic matrix, 2015).
About 2,000 (36%) of roughly 5,500 compounds were called active. Not shown: some 18% with an inconclusive outcome. Rule as the data show it: active = normalized growth mostly below about 0.91 (no sharp cut-off); inconclusive = no clear call, values can overlap the other calls; inactive = mostly above about 0.92. The list shows a part of the results.

Test: chemical genetic growth profiling, strain panel (AID 1159580);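 also: tested at 20 µM; growth read once vehicle control cultures reached saturation at 30 °C; 1 = growth at the plate median or of vehicle wells; lower values mean less growth of the strain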
Settings: growth OD

Measured: normalized growth

Nc1ccc(S(=O)(=O)Nc2ncccn2)cc1
inactive: S. cerevisiae deletion strains, locus YJR066W, strain TOR1, hits give low values 0.92 | S. cerevisiae deletion strains, locus YJR075W, strain HOC1, hits give low values 0.992 | S. cerevisiae deletion strains, locus YKL009W, strain mrt4, hits give low values 1.01 | S. cerevisiae deletion strains, locus YKL068W, hits give low values 0.989 | S. cerevisiae deletion strains, locus YKL085W, strain MDH1 (second series), hits give low values 0.996 | S. cerevisiae deletion strains, locus YKL085W, strain MDH1, hits give low values 0.996 | S. cerevisiae deletion strains, locus YKL160W, strain elf1, hits give low values 1.01 | S. cerevisiae deletion strains, locus YKL190W, strain CNB1, hits give low values 0.989 | S. cerevisiae deletion strains, locus YKR001C, strain vps1, hits give low values 1 | S. cerevisiae deletion strains, locus YKR026C, strain gcn3, hits give low values 0.966 | S. cerevisiae deletion strains, locus YKR091W, strain srl3, hits give low values 0.978 | S. cerevisiae deletion strains, locus YLL001W, strain dnm1, hits give low values 0.977 | S. cerevisiae deletion strains, locus YLL026W, hits give low values 0.999 | S. cerevisiae deletion strains, locus YLL041C, strain sdh2, hits give low values 0.997 | S. cerevisiae deletion strains, locus YLR027C, strain aat2, hits give low values 0.983 | S. cerevisiae deletion strains, locus YLR039C, strain RIC1, hits give low values 0.999 | S. cerevisiae deletion strains, locus YLR058C, strain SHM2, hits give low values 0.976 | S. cerevisiae deletion strains, locus YLR102C, strain apc9, hits give low values 0.993 | S. cerevisiae deletion strains, locus YLR113W, strain HOG1, hits give low values 0.973 | S. cerevisiae deletion strains, locus YLR221C, strain rsa3, hits give low values 0.968 | S. cerevisiae deletion strains, locus YLR258W, strain gsy2, hits give low values 0.98 | S. cerevisiae deletion strains, locus YLR262C, strain YPT6 (second series), hits give low values 0.981 | S. cerevisiae deletion strains, locus YLR262C, strain YPT6, hits give low values 0.974 | S. cerevisiae deletion strains, locus YLR268W, strain sec22, hits give low values 1.05 | S. cerevisiae deletion strains, locus YLR320W, strain mms22, hits give low values 0.982 | S. cerevisiae deletion strains, locus YLR330W, strain CHS5, hits give low values 0.994 | S. cerevisiae deletion strains, locus YLR342W, strain FKS1 (second series), hits give low values 1.01 | S. cerevisiae deletion strains, locus YLR342W, strain FKS1, hits give low values 0.992 | S. cerevisiae deletion strains, locus YLR357W, strain rsc2, hits give low values 0.939 | S. cerevisiae deletion strains, locus YLR370C, strain arc18, hits give low values 0.982 | S. cerevisiae deletion strains, locus YLR384C, strain iki3, hits give low values 0.994 | S. cerevisiae deletion strains, locus YLR418C, strain cdc73, hits give low values 0.997 | S. cerevisiae deletion strains, locus YML016C, strain PPZ1, hits give low values 0.988 | S. cerevisiae deletion strains, locus YML032C, strain rad52, hits give low values 1.01 | S. cerevisiae deletion strains, locus YML120C, strain ndi1, hits give low values 0.969 | S. cerevisiae deletion strains, locus YML124C, strain tub3, hits give low values 1 | S. cerevisiae deletion strains, locus YMR058W, strain fet3, hits give low values 1.01 | S. cerevisiae deletion strains, locus YMR078C, strain ctf18, hits give low values 0.985 | S. cerevisiae deletion strains, locus YMR125W, strain sto1, hits give low values 0.955 | S. cerevisiae deletion strains, locus YMR129W, hits give low values 0.983 | S. cerevisiae deletion strains, locus YMR205C, strain PFK2, hits give low values 0.985 | S. cerevisiae deletion strains, locus YMR223W, strain ubp8, hits give low values 0.976 | S. cerevisiae deletion strains, locus YMR231W, strain pep5, hits give low values 0.979 | S. cerevisiae deletion strains, locus YMR307W, strain GAS1, hits give low values 1 | S. cerevisiae deletion strains, locus YNL067W, strain RPL9B, hits give low values 0.99 | S. cerevisiae deletion strains, locus YNL071W, strain lat1, hits give low values 0.969 | S. cerevisiae deletion strains, locus YNL153C, strain GIM3, hits give low values 0.987 | S. cerevisiae deletion strains, locus YNL183C, strain NPR1, hits give low values 0.942 | S. cerevisiae deletion strains, locus YNL209W, strain ssb2, hits give low values 0.967 | S. cerevisiae deletion strains, locus YNL233W, strain BNI4, hits give low values 0.994 | S. cerevisiae deletion strains, locus YNL248C, strain rpa49, hits give low values 0.974 | S. cerevisiae deletion strains, locus YNL250W, strain rad50, hits give low values 1 | S. cerevisiae deletion strains, locus YNL271C, strain bni1, hits give low values 0.998 | S. cerevisiae deletion strains, locus YNL298W, strain CLA4, hits give low values 1 | S. cerevisiae deletion strains, locus YNL307C, strain MCK1, hits give low values 1 | S. cerevisiae deletion strains, locus YNL322C, strain KRE1 (second series), hits give low values 0.959 | S. cerevisiae deletion strains, locus YNR049C, strain mso1, hits give low values 0.98 | S. cerevisiae deletion strains, locus YNR052C, strain pop2, hits give low values 0.995 | S. cerevisiae deletion strains, locus YOL006C, strain TOP1, hits give low values 0.968 | S. cerevisiae deletion strains, locus YOL012C, strain htz1 1.31 | S. cerevisiae deletion strains, locus YOL147C, strain pex11, hits give low values 1 | S. cerevisiae deletion strains, locus YOR001W, strain rrp6, hits give low values 0.948 | S. cerevisiae deletion strains, locus YOR061W, strain CKA2, hits give low values 0.968 | S. cerevisiae deletion strains, locus YOR069W, strain VPS5, hits give low values 1 | S. cerevisiae deletion strains, locus YOR070C, strain gyp1, hits give low values 0.991 | S. cerevisiae deletion strains, locus YOR080W, strain dia2, hits give low values 0.972 | S. cerevisiae deletion strains, locus YOR083W, strain WHI5, hits give low values 0.964 | S. cerevisiae deletion strains, locus YOR106W, strain vam3, hits give low values 0.981 | S. cerevisiae deletion strains, locus YOR136W, strain idh2, hits give low values 0.983 | S. cerevisiae deletion strains, locus YOR144C, strain elg1, hits give low values 0.996 | S. cerevisiae deletion strains, locus YOR184W, strain ser1, hits give low values 0.994 | S. cerevisiae deletion strains, locus YOR231W, strain MKK1, hits give low values 0.978 | S. cerevisiae deletion strains, locus YOR265W, strain rbl2, hits give low values 1.02 | S. cerevisiae deletion strains, locus YOR270C, strain vph1, hits give low values 0.919 | S. cerevisiae deletion strains, locus YOR290C, strain snf2, hits give low values 0.974 | S. cerevisiae deletion strains, locus YOR316C, strain cot1, hits give low values 0.984 | S. cerevisiae deletion strains, locus YPL051W, strain arl3, hits give low values 1.01 | S. cerevisiae deletion strains, locus YPL055C, strain LGE1, hits give low values 0.939 | S. cerevisiae deletion strains, locus YPL078C, strain atp4, hits give low values 0.992 | S. cerevisiae deletion strains, locus YPL106C, strain sse1, hits give low values 0.983 | S. cerevisiae deletion strains, locus YPL240C, strain hsp82, hits give low values 0.99 | S. cerevisiae deletion strains, locus YPL241C, strain CIN2, hits give low values 0.996 | S. cerevisiae deletion strains, locus YPL256C, strain CLN2, hits give low values 0.968 | S. cerevisiae deletion strains, locus YPR119W, strain clb2, hits give low values 0.983 | S. cerevisiae deletion strains, locus YPR141C, strain kar3, hits give low values 0.983 | S. cerevisiae deletion strains, locus YPR163C, strain tif3, hits give low values 1 | S. cerevisiae deletion strains, locus YPR167C, strain met16, hits give low values 0.989 | S. cerevisiae deletion strains, strain wtn01, hits give low values 1.01 | S. cerevisiae strains, strain wild type, hits give low values 0.988
